Screens (PubChem)
Compounds with a hit are over-represented: about 3.8% of the library has one in this group of screens.
ATXN2 expr inh – Primary qHTS for Inhibitors of ATXN expression | HEK-293 ATXN2-luciferase reporter, luminescence, 24 h | Potency, µM (top dose mostly 57 µM), for inactives: at the top dose activity change, negative = inhibition, most hits filed as inhibitors | actives 0.72% (n = 360,000); further: on the % scale 0 is the no-effect control and ±100 the full control effect; nearly all actives have a fitted effect of over 55% in size
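qHTS (up to 57 uM final) was run with 24 h compound exposure of reporter cells at 37 °C. Each well was multiplexed: SteadyGlo luminescence measured ATXN2-luciferase expression after a fluorogenic Gly-Phe-AFC viability readout (25 uM final).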
HepG2 tox – qHTS for Inhibitors of TGF-b: Cytotox Counterscreen; HepG2 CAGA-GFP viability, ATP luminescence, 18 h; Potency, µM (doses to about 46.1 µM), for the others: at the highest dose activity change, negative = cytotoxicity, actives largely listed as cytotoxic; actives 0.76% (n = 410,000)
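HepG2 CAGA-GFP cells (1000/well, DMEM with 1% FBS) received compound, then TGF-beta at 500 pg/mL final, and were incubated 18 hours at 37 degrees C. Viability was read by CellTiter-Glo luminescence. Media-only wells were set as complete cell-killing and DMSO as no toxicity.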
TGFb inhibitor – qHTS for Inhibitors of TGF-b; HepG2 CAGA-GFP TGF-b/SMAD3 reporter, GFP fluorescence, 18 h; TGF-beta stimulated, 500 pg/mL final; Potency, µM (highest dose often 46.1 µM), for inactives: top-dose activity, negative = inhibition, usual class: inhibitors; actives 1.2% (n = 410,000); AID 588855, 2011; further: on the % scale 0 is the no-effect control and ±100 the full control effect; nearly all actives have a fitted effect of over 65% in size
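TGF-beta reporter screen: HEPG2 CAGA-GFP, 1% FBS, 500 pg/mL TGF-beta final, 18 h; per-cell GFP summed per well; curves fitted and categorized by class.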
HT1080 IDH1KD tx – qHTS for induction of synthetic lethality in tumor cells producing 2HG: qHTS for the HT-1080-IDH1KD cell line | actives 2% (n = 360,000) | HT-1080 IDH1 knockdown viability, ATP luminescence, 48 h | Potency, µM (doses to about 46.1 µM), inactives show at the top dose activity, negative = toxicity, actives largely listed as cytotoxic | AID 686971, 2013;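 further: 0% = DMSO wells and -100% = cell-free medium wells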
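Using the IDH1-knockdown HT-1080 line run in the same batch and compound series as the NT line, viability after 48 h at 37 °C was determined by CellTiter-Glo luminescence and expressed as % activity.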
ATXN viability – Viability Counterscreen for Primary qHTS for Inhibitors of ATXN expression; S2 cells (HEK-293 line with an ATXN2-luciferase reporter) viability, CellTiter-Fluor protease fluorescence, 24 h; Potency, µM (series often up to 56.7 µM), most hits filed as cytotoxic; actives 0.49% (n = 400,000); AID 651635, 2014; further: nearly all actives have a fitted effect of over 40% in size
HT1080-NT tox – qHTS for induction of synthetic lethality in tumor cells producing 2HG: qHTS for the HT-1080-NT fibrosarcoma cell line | HT-1080-NT fibrosarcoma viability, CellTiter-Glo ATP luminescence, 48 h | Potency, µM (series often up to 46.1 µM), for inactives: at the top dose activity, negative = less viability, most hits filed as cytotoxic | actives 1.6% (n = 360,000);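 further: NT is the 2HG producing partner of a matched IDH1 knockdown line; 0% = DMSO-treated cells and -100% = media-only wells without cells; nearly all actives have a fitted effect of over 55% in size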
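Compounds were tested in concentration-response format on HT-1080-NT cells for 48 hours at 37 degrees C. Cell viability came from CellTiter-Glo luminescence; curves were classified by r2, response magnitude and activity.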
Starred values were filed as active, the others as inactive; i = inactive; ? = inconclusive; · = no result shown. The call rests on the fitted dose curve; in most records, active means well fitted curve in the direction sought with a large enough effect; inconclusive means small, poorly fitted or top-dose-only effect, or another doubt; inactive means no such curve, though single readings can be large; an effect the other way counts as inactive or inconclusive. Potency means the concentration at half of the fitted maximal effect.

SMILES	ATXN2 expr inh	HepG2 tox	TGFb inhibitor	HT1080 IDH1KD tx	ATXN viability	HT1080-NT tox
CC[n+]1ccccc1/C=C1\Sc2ccc(C)cc2N1C	4µM*	-64%	?	9.2µM*	?	23µM*
CCn1ccc2c(OCC(=O)Nc3ccc(C)c(Cl)c3)cccc2c1=O	?	-37%	7.1µM*	·	·	·
CCc1ccc(NC(=O)CN(Cc2ccccc2)S(=O)(=O)c2ccc3nc(C)sc3c2)cc1	-13%	-20%	-22%	·	i	·
COc1cc(N=C2C(=O)N3c4c(cccc42)C(C)=CC3(C)C)cc(OC)c1	1%	-6%	?	-1%	i	1%
CCCCCCN1C[C@@H](n2cc(C3CC3)nn2)[C@H](O)C[C@@H]1c1ccc(Cl)cc1	?	-107%	?	-1%	?	2%
CC(=O)NC(CS)C(=O)O (stereo unspecified)	6%	·	·	·	·	·
Cc1ccc(CN2CCSc3ccc(C(=O)NCCCN4CCN(C)CC4)cc32)cc1	?	-23%	-15%	?	?	26µM*
C=CCC[C@H](Cc1ccc(F)cc1)C(=O)OC[C@H](Cc1c[nH]c2ccccc12)NC(=O)[C@@H](CC=C)CC(=O)N(CCO)Cc1ccccc1	0%	-33%	?	?	·	?
COc1cccc(CNc2nc3cc(-c4ccc(C(=O)N5CCN(C)CC5)cc4)sc3c(=O)n2C)c1	?	-44%	?	15µM*	i	23µM*
COCCCNC(=O)c1ccc2c(c1)N=C(C)c1c(C)ccc(C)c1S2	23%	-29%	?	·	?	·
Cc1cc(C)cc(N(CC(=O)NC2CCCCC2)C(=O)CCCC(=O)Nc2ccccn2)c1	-10%	11µM*	-16%	-10%	i	-4%
O=C(/C=C/c1ccc([N+](=O)[O-])s1)N1CCCC1	·	20µM*	11µM*	-19%	?	?
CCCCN(CC)Cc1ccc(CNC(=S)Nc2c(C)cc(C)cc2C)o1	-13%	-22%	-4%	-7%	?	4%
Cc1ccc(-n2cc(CN(C)Cc3ncc[nH]3)c(-c3cccc(C)c3)n2)cc1	?	-24%	?	18µM*	?	18µM*
CN(C)c1ccc(CNC(=O)c2cnc3sc(N4CCOCC4)nn3c2=O)cc1	·	-12%	0%	·	·	·
CC1(C(=O)NC2CCCC2)CCN1C(=O)Cc1ccc(-c2ccccc2)cc1 (stereo unspecified)	-38%	-25%	-11%	?	i	?
O=C(CSC1=Nc2ccccc2C2=NC(CCC(=O)NC3CCCCC3)C(=O)N12)Nc1cccc(C(F)(F)F)c1 (stereo unspecified)	-3%	-24%	-27%	·	i	·
O=[N+]([O-])c1cc(CN2CCCC2)c2cccnc2c1O	-10%	1%	6%	?	i	16µM*
Cc1ccc(CNC(=O)c2cnc(N(C)C)nc2)cc1	-2%	-9%	-5%	·	i	·
CCCCCC(=O)N1C[C@@H](n2cc(-c3ccc(F)cc3)nn2)[C@H](O)C[C@@H]1c1ccc(C)cc1	?	-29%	?	?	16µM*	-23%
Cc1ccc2[nH]cc(C(O)c3c[nH]c4ccc(C)cc34)c2c1	·	10%	10µM*	·	·	·
Cc1cc(C)c2nc(SCC(=O)N3CC(=O)Nc4ccccc43)c(C#N)cc2c1	6%	4%	?	0.92µM*	i	?
COc1ccc(-c2cc(C)no2)cc1S(=O)(=O)Nc1cccc(C)c1	-9%	1%	4%	?	i	-18%
COc1cccc(S(=O)(=O)N(C)C[C@@H]2OCc3cnnn3CCCC(=O)N([C@H](C)CO)C[C@H]2C)c1	-5%	7%	2%	-16%	i	19%
CC12CCC=CC1C(c1ccc3ccccc3c1Br)N(Cc1ccccc1)C2=O (stereo unspecified)	·	-24%	?	·	·	·
SMILES	ATXN2 expr inh	HepG2 tox	TGFb inhibitor	HT1080 IDH1KD tx	ATXN viability	HT1080-NT tox
C=CCN1C(=O)C(CC(=O)Nc2ccc(OCCC)cc2)N(CCCN2CCN(Cc3ccccc3)CC2)C1=S (stereo unspecified)	?	-93%	?	16µM*	?	16µM*
O=C(CSc1nnc(-c2ccccc2Br)o1)Nc1nncs1	-21%	16µM*	-14%	1%	i	-3%
COc1ccc(C(=O)NCC2Cc3cc(C)cc(-c4cc(C(C)=O)ccc4F)c3O2)c(OC)c1OC (stereo unspecified)	·	·	·	·	i	·
CNC(=O)c1ccc2nc(-c3ccco3)c(-c3ccco3)nc2c1	·	-37%	-13%	·	·	·
O=C(Cc1ccccn1)c1ccc(Cl)cc1	13%	-16%	?	-1%	i	16%
COc1ccc(C(=O)N2CCN(C(=O)c3cc(OC)c(OC)c(OC)c3)CC2)cc1	-17%	-2%	1%	8%	i	9%
O=Cc1ccc2[nH]ccc2c1	·	-12%	-30%	·	·	·
CC(=O)C1=CCC(c2ccc(Cl)cc2)N(S(=O)(=O)c2ccccc2C)C1 (stereo unspecified)	-36%	0%	?	16µM*	?	?
COc1cc2c(NC3CCN(C)CC3)nc(N3CCN(C)CC3)nc2cc1OCCCN(C)C	·	-31%	9%	·	·	·
CC1CCCC(C)N1C(=O)c1ccccc1Nc1ccc(SC(F)F)cc1 (stereo unspecified)	-21%	-48%	?	?	i	23µM*
C/C=C1\NC(=O)[C@H]2CSSCC/C=C/[C@H](CC(=O)N[C@H](C(C)C)C(=O)N2)OC(=O)C(C(C)C)NC1=O (stereo partly specified)	·	·	·	·	4.5µM*	·
CCN1/C(=C/C=C/c2oc3ccc(-c4ccccc4)cc3[n+]2CC)Oc2ccc(-c3ccccc3)cc21	9.5µM*	-111%	103%	0.92µM*	·	2.6µM*
CCc1cc2c(cc1N1CCC(N3CCOCC3)CC1)C(C)(C)c1[nH]c3cc(C#N)ccc3c1C2=O	-25%	·	·	·	·	·
CCCCNC(=O)C1CCN(C(=O)N2CC(C)Oc3ccc(Cl)cc32)CC1 (stereo unspecified)	·	-21%	-29%	·	·	·
CN(C)CCNc1ncnc2c1ncn2[C@H]1CN(Cc2ccc(-c3ccccc3)cc2)C[C@@H](CO)O1	?	-88%	16µM*	21µM*	?	6.5µM*
COc1ccc(C)cc1NS(=O)(=O)c1ccc2c3c(cccc13)C(=O)N2	28µM*	-61%	?	·	?	·
CCN(CC)CCOc1ccc2c(c1)C(=NO)c1cc(OCCN(CC)CC)ccc1-2	11µM*	-72%	11µM*	7.1µM*	8.9µM*	10µM*
CCN1/C(=C/C=C/c2sc3ccccc3[n+]2CC)Sc2ccccc21	7.1µM*	-32%	?	1.5µM*	11µM*	1.6µM*
